We go through 13 compounds from PubChem BioAssay (NCI).

This is part of a sample that, as a whole, favours compounds with a hit. Of some 83,000 tested, about 20% had one in any assay.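 Method: cells in 96-well plates; compound added at one concentration; 48 h incubation; percent growth measured; values under 10 scored active.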 Unmarked numbers belong to inactive results. Activity calls are given as the source filed them.

Holding throughout (assay): NCI-60 one-dose screen, 48 h (100 = growth as untreated, 0 = no growth, -100 = all killed)
Details in all cases: 10 µM unless noted

In assay [1] the test system is HCT-15 colon.
Assay [2] relates to HT29 colon.
Assay [3] has as its system SNB-75 CNS.
For assay [4], the system named is SNB-19 CNS.
For assay [5], the system named is U251 CNS.
Assay [6] relates to PC-3 prostate.
In assay [7] the test system is SK-MEL-5 melanoma.
Assay [8] has as its system UACC-62 melanoma.
For assay [9], the system named is SK-MEL-28 melanoma.

With `CC(=O)NC1=C(C#N)C(c2ccccc2Cl)c2c(ccc3ccccc23)O1` (configuration not stated), the growth in assay [1] is 32%; in [2], 51.6%; in assay [3], 30.1%; in [4] it was 58.1%; in assay [5] it was 69.3%; in assay [6], 60.6%. Further, the growth in [7] was 56.7%; in [8], 36.6%; in assay [9], 66.4%.

With `Cn1cc(-c2csc(-c3cn(C(=O)OC(C)(C)C)c4ccccc34)n2)c2cccnc21`, the growth is 52.4% in assay [1]; 13% in [2]; 57.7% in assay [3]; 83.3% in assay [4]; 61.7% in [5]; 48.5% in assay [6]. Besides, the growth in [7] is 64%; in assay [8] it was 62.1%; in [9], 79.2%.

On to `O=C1NC(=Nc2ccc(S(=O)(=O)Nc3nccs3)cc2)S/C1=C\c1coc2ccccc2c1=O`, for which the growth in assay [1] was 104%; in assay [2], 97.6%; in assay [3] it was 55.9%; in assay [4], 98.5%; in assay [5] it was 102%; in [6], 95%. In addition, the growth in assay [7] is 103%; in assay [8], 99.5%; in assay [9], 111%.

`COc1ccc2[nH]cc(-c3nc(-c4c[nH]c5ncccc45)cs3)c2c1`: the growth is -34.8% (active) in [1]; 12.1% in assay [2]; 19.5% in assay [3]; 77.4% in [4]; 34.8% in assay [5]; 44.2% in [6]. The growth in assay [7] was 48.2%; in assay [8] it was 50.4%; in [9], 69.9%.

Turning to `COc1ccc(NC(=O)c2ccoc2COc2ccccc2)cc1`, the growth in assay [1] is 89%; in [2] it was 107%; in [3], 87.2%; in [4] it was 89.6%; in assay [5], 96.1%; in assay [6], 91.3%. Further, the results for the growth in [7], in assay [8] and in [9] were 100%, 82.7% and 94.6%, respectively.

Regarding `COc1cnc2c(c1)C(=O)c1c-2n(CCCN2CCN(CCO)CC2)c(=O)c2cc([N+](=O)[O-])ccc12`, the growth in assay [1] was -26.3% (active); in assay [2] it was -85.7% (active); in [3], 73.1%; in assay [4], -1.88% (active); in assay [5], -84.2% (active); in [6] it was 44.4%. In addition, the growth was 53.9% in assay [7], 37.8% in [8] and 102% in assay [9].

Consider `CCc1ccc(-c2ccc(Nc3ccccc3)nn2)cc1S(N)(=O)=O`, for which the growth in assay [1] is 65.3%; in assay [2], 68%; in [3], 123%; in assay [4], 105%; in assay [5], 80.8%; in [6], 60.6%. The values for the growth in assay [7], in [8] and in [9] were 79.8%, 81.1% and 87.7%, respectively.

Take `Cc1ccc(Sc2sc(-c3ccccc3)nc2[P+](c2ccccc2)(c2ccccc2)c2ccccc2)cc1`: the growth is 1.24% (active) in assay [1]; 3.9% (active) in assay [2]; -3.74% (active) in [3]; 10.4% in assay [4]; 13.8% in assay [5]; -30.6% (active) in assay [6]. Besides, the growth in assay [7] was -97.6% (active); in assay [8], -33.7% (active); in assay [9] it was 25.5%.

For the compound `Cn1cc(-c2nc(-c3cn(C)c4ncccc34)cs2)c2ccccc21`, the growth in assay [1] was 20.4%; in assay [2], 9.24% (active); in [3], 20.9%; in assay [4], 51.4%; in [5], 31.8%; in assay [6], 53.6%. For the same compound, the growth in assay [7] is 21.9%; in assay [8], 33.2%; in assay [9], 46.5%.

For `N#C/C(=C\c1ccc(-c2ccc(Br)cc2)o1)c1nc(-c2ccco2)cs1`, the growth in [1] is 80.1%; in [2] it was 99.5%; in assay [3], 78.9%; in assay [4] it was 92.7%; in [5], 93.9%; in [6], 91.5%. The growth in assay [7] was 85%; in assay [8], 81%; in assay [9], 100%.

For the compound `CC(C)(C)c1cc(-n2c(-c3ccc(Cl)cc3)nc3cc(C(=O)Nc4ccc(Cl)cc4)ccc32)n[nH]1`, the growth in [1] was 39.2%; in assay [2], 89.5%; in [3], 60.7%; in [4], 60.2%; in assay [5] it was 53.2%; in [6] it was 33.7%. Also, the growth in [7] was 44.8%; in assay [8], 39%; in assay [9] it was 79.7%.

For `CC1(C)C=CC[C@]2(C)[C@H]3CC[C@@H]4[C@H]5[C@H](C(=O)/C=C/c6cccnc6)CC[C@]5(CO)CC[C@@]4(C)[C@]3(C)CC[C@@H]12`, the growth is -61.7% (active) in assay [1]; -28% (active) in [2]; -89.8% (active) in assay [3]; -90.4% (active) in [4]; -90.8% (active) in [5]; -41.1% (active) in [6]. Also, the growth in assay [7] is -99.3% (active); in assay [8], -63.2% (active); in [9], -92% (active).

In the case of `O=C(NC1=CC(=O)c2ccccc2C1=O)c1ccccc1`, the growth in assay [1] is 29.1%; in assay [2], 71.2%; in [3], 34%; in assay [4], 36.3%; in assay [5] it was 21.1%; in assay [6], 16.6%. For the same compound, the values for the growth in assay [7], in assay [8] and in [9] were 0.587% (active), 15% and 52.3%, respectively.
